# Only a selection was taken, and hits are over-represented in it overall.
# KDM5B inh – Primary screen for KDM5B Histone Demethylases FDH-coupled qHTS; Lysine-specific demethylase 5B (Homo sapiens), Q9UGL1; Potency, µM (highest dose often 57.7 µM), actives largely listed as inhibitors; AID 1347165, 2019; 220,000 tested, 2.6% active; KDM5B demethylase, FDH-coupled NADH fluorescence (FDH is formaldehyde dehydrogenase); active = well fitted inhibition curve with a large enough effect; also: 0% is about no effect; nearly all actives have a fitted effect of over 70% in size
# Target sequence (Q9UGL1 whole entry, looked up): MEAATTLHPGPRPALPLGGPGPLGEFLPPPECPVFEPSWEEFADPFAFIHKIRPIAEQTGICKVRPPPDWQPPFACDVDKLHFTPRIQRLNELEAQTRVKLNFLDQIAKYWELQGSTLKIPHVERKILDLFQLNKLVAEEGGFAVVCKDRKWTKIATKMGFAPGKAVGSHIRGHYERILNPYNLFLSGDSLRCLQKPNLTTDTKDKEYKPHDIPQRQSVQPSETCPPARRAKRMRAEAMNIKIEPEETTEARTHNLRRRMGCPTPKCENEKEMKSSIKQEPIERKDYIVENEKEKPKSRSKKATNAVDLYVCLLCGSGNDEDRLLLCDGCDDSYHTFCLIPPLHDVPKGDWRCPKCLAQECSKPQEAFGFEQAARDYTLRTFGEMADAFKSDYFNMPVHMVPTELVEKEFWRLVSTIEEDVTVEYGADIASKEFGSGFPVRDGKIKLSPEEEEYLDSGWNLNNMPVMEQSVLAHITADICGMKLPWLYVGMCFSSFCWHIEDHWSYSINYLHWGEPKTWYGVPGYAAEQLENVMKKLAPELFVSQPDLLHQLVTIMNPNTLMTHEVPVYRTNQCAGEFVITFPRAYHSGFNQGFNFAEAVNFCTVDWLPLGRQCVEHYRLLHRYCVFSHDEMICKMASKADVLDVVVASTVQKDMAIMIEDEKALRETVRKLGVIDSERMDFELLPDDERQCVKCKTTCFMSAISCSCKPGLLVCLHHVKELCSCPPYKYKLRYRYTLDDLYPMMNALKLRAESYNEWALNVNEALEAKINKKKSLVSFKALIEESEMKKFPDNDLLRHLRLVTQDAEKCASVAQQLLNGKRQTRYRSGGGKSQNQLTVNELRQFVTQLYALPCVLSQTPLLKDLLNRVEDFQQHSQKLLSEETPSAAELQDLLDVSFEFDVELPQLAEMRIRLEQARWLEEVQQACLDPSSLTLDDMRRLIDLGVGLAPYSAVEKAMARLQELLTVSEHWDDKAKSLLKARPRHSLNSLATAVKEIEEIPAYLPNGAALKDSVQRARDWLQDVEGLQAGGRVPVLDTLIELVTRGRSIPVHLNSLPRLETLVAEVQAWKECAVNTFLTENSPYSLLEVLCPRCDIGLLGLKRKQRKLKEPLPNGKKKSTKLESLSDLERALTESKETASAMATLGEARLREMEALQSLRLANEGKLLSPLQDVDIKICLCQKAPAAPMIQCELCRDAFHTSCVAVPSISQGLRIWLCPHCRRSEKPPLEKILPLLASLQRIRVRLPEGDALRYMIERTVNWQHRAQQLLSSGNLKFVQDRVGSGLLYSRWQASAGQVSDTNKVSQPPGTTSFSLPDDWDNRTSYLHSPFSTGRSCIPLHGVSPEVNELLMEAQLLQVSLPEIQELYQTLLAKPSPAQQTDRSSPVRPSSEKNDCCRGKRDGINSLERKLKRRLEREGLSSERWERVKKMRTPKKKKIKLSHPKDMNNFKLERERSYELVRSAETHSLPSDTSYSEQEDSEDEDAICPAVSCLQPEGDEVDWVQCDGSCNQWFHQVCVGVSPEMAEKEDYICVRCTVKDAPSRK
#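 KDM5BΔAP (200 nM final) in 50 mM HEPES pH 7.5, 0.01% Tween-20 was preincubated 10 min at RT with compound over a concentration range. Substrate mix (H3K4me3 12.5 µM, α-KG 25 µM, Fe²⁺, ascorbate, NAD⁺, FDH) was added, and NADH fluorescence change over 30 min gave dose-response curves.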
# * = called active by the depositor; i = inactive. Potency is read from the fitted curve at half-maximal effect.
SMILES,KDM5B inh
COC(=O)c1c(COC(=O)c2ccc(N3CCCS3(=O)=O)cc2)nc2ccccc2c1C,i
COc1ccc(C2CC(=O)Nc3nc(N)sc32)cc1OC (stereo not given),i
Cc1ccc(Cn2c(C3CCN(C(=O)Cc4cccs4)CC3)n[nH]c2=O)cc1,i
O=C(O)CCC(NS(=O)(=O)c1ccc(Cl)cc1)C(=O)O (stereo not given),i
Cc1nnnn1-c1cccc(-c2nc(C3CCOC3)no2)c1 (stereo not given),i
Cc1ccc2c(C)cc(SCC(=O)N3CCOCC3)nc2c1,i
C[C@H](NC(=O)C1CC(=O)N(c2ccc(F)cc2)C1)C(=O)N[C@@H](Cc1ccccc1)C(=O)O (stereo not given in full),i
COCCNc1ncc(-c2ccc(NC(C)=O)cc2)c2c1OCC2,35.5µM*
CN1CC(=O)N(c2ccccc2)Cc2c1ncnc2N1CCOCC1,i
CN1CC(=O)N(C2CCNC2)Cc2c1ncnc2N(C)Cc1ccc(F)cc1 (stereo not given),i
CC(C)(C)C(=O)NCCc1csc2nc(-c3ccc(F)cc3)nn12,i
COCc1nn2c(c1-c1ccccc1)NC(=O)CC2C(=O)Nc1ccc(NC(C)=O)cc1 (stereo not given),i
N#Cc1ccc(CNC(=O)[C@@H]2Cc3nc[nH]c3CN2C(=O)NC2CCCCC2)cc1,i
CCOC(=O)CCNC(=O)N1CCCN(S(C)(=O)=O)C(c2ccccc2)CC(=O)NCC1 (stereo not given),i
CC(C)(N)C(=O)N1CCN(c2nc(-c3ccccc3)nc3c2CCC3)CC1,i
CC(C)c1nc(OCC(=O)NCc2ccccc2)c(C#N)c2c1CCCC2,i
COc1ccc(C(=O)N2C[C@@H]3OCC(=O)N(CC4CCCCC4)[C@@H]3C2)cc1,i
COc1ccc(Cl)cc1NC(=O)COc1ccccc1O,i
Cc1nnc(-c2cc(-c3cccc(O)c3)ccn2)n1CCc1ccccc1,i
CCCCN1CCN(C(=O)c2cn3ccnc(-c4ccccc4)c3n2)CC1,i
Cn1c(=O)[nH]c(=O)c2c1nc(Cl)n2Cc1ccccc1,i
COC(=O)c1ccc(/C=C(\C#N)C(=O)Nc2ccccc2C(=O)O)cc1,i
COc1ccc(Nc2cc(C)nc3c(C)ccc([N+](=O)[O-])c23)cc1,i
CCN(CC)S(=O)(=O)c1ccc(NC(=O)C(C)N(c2cccc(Cl)c2)S(C)(=O)=O)cc1 (stereo not given),i
N#Cc1cccc(NC(=O)Cc2ccc3c(c2)CCC3)c1,i
SMILES,KDM5B inh
CN1[C@@H](CCC(=O)N2CCN(c3ccccn3)CC2)CNC(=O)[C@@H]2[C@H]1CCN2Cc1ccc(O)cc1,31.6µM*
CCC(C)C(NC(=O)C(C)NC(=O)CNC(=O)CNC(=O)OCc1ccccc1)C(N)=O (stereo not given),i
Cc1ccc(C(=O)NCc2nnc3ccc(-c4ccc(C)c(C)c4)nn23)s1,28.2µM*
COC(=O)[C@@H]1Cc2nc[nH]c2CN1Cc1ccc(Cl)cc1,31.6µM*
Cc1ccccc1CCC1CCCN(C(=O)c2cccc(O)c2C)C1 (stereo not given),i
CSC1=N/C(=C\c2cccc(Cl)c2Cl)C(=O)S1,i
O=C(NCc1ccccc1)c1noc(-c2ccc3c(c2)OCO3)n1,i
COc1ccc(C2(C(=O)N3CCN(c4ncccn4)CC3)CCOCC2)cc1,i
Cc1cc(C)c(C=Nc2cccc([N+](=O)[O-])c2C)c(C)c1,i
CC1CCN(C(CNC(=O)Cn2c(=O)c3c(ncn3C)n(C)c2=O)c2cccs2)CC1 (stereo not given),i
COC(=O)CNC(=O)c1cc(-c2ccc(Cl)cc2Cl)nc2c1cnn2C,79.4µM*
CC(=O)C1=C(O)C(=O)NC1c1ccccc1F (stereo not given),i
COc1ccc(CN2CCn3c(nn(-c4ccc(F)cc4F)c3=O)C2)cc1,22.4µM*
CCOC(=O)C1CCN(Cc2cc(=O)oc3cc(C)c(O)cc23)CC1,i
Cn1cc(-c2cccc(C(F)(F)F)c2)c2nc(CNc3ccccc3)cn2c1=O,35.5µM*
COc1cccc(-c2nc3ccccc3c(=O)o2)c1,i
Cc1cc(-c2cnc3n[nH]c(-c4ccc5c(c4)OCO5)c3n2)ccn1,i
Cc1ccc(-c2ccc3nnc(CNC(=O)c4ccc(F)c(F)c4)n3n2)cc1,28.2µM*
COc1ccc(NS(=O)(=O)c2ccc(-c3cc(C(F)(F)F)on3)s2)cc1OC,i
COc1cc(-c2csc(NC3CC3)n2)cc(OC)c1OC,i
O=C(Cn1cccc1-c1nc(-c2ccccc2)no1)NCc1ccc(F)cc1F,i
C=CCNc1nc(C(=O)OC(C)C(=O)NCC(=O)Nc2c(C)cccc2C)cs1 (stereo not given),i
Cc1cc(-c2nnn(CC(=O)NC(N)=O)n2)ccc1F,i
Cc1nc2cccnc2n1-c1cccc(C(=O)NCCN(C)C)c1,i
COc1cccc(-c2cn3c(n2)N(C(=O)Cn2ccnc2C)CCC3)c1,i
SMILES,KDM5B inh
O=C(NCc1nc(-c2cccc(F)c2)c(-c2ccccn2)[nH]1)N1CCCC1,22.4µM*
O=C(NCc1ccccc1)[C@@H]1Cc2nc[nH]c2CN1Cc1ccc(Cl)cc1,i
CCCC(=O)N(CC)Cc1cc(=O)[nH]c2ccccc12,i
CCCNC(=O)N1CCC(c2noc(COc3ccc(C)cc3)n2)CC1,i
O=C(/C=C/c1cc(Cl)cc(Cl)c1)NC1CCC(O)CC1 (stereo not given),i
O=C(Nc1nccs1)C1=Cc2cc(Cl)ccc2OC=C1,i
Cc1cc(C)cc(NC2=N[C@H]3[C@@H](O)[C@H](O)C[C@H](C(=O)NCCN4CCCCC4)[C@H]3S2)c1,i
O=C1C(=O)N(Cc2cccnc2)C(c2ccccn2)/C1=C(\O)c1ccccc1 (stereo not given),i
CCn1c(CO)nnc1C1CC(NC(=O)c2oc3cc(OC)ccc3c2C)C1 (stereo not given),28.2µM*
Cc1ccc(O)c(C(=O)c2cc(C#N)c(=O)n(-c3ccccc3C(F)(F)F)c2)c1,i
CCCOc1ccc(Oc2ncccc2CNC(=O)Nc2ccccc2)cc1,i
COc1cccc([S+](=O)([O-])N2CCn3c(nn(-c4ccc(F)cc4F)c3=O)C2)c1,25.1µM*
C=CCn1c(N2CCN(c3ccccc3)CC2)nc2c1c(=O)n(C)c(=O)n2C,i
Cc1cc(C)c2oc(C(=O)N(Cc3cccc(Cl)c3)C3CCS(=O)(=O)C3)cc(=O)c2c1 (stereo not given),i
COC(=O)[C@@H]1Cc2c([nH]c3ccccc23)[C@H]2C[C@@H](NC(C)C)C[C@@H](c3ccc(C)cc3)N21,28.2µM*
Cc1cccc(C(=O)NC(Nc2ccc(C)cc2C)C(Cl)(Cl)Cl)c1 (stereo not given),i
O=C(Nc1cc2c(cc1C(O)c1ccc(Br)cc1)OCCO2)c1ccc(F)cc1 (stereo not given),i
CCc1ccc(-c2cc(C(F)(F)F)n3nc(C(=O)NCc4cnn(C)c4C)cc3n2)s1,i
Cc1nnc(-c2cc(-c3cnn(C)c3)ccn2)n1C1CCCCC1,i
COc1ccc(N2CCN(c3nc(C(=O)NCc4ccc(F)cc4F)cs3)CC2)cc1,i
CC1(C)CC(=O)C2=C(C1)NC(=O)C(C#N)C2c1ccccc1 (stereo not given),i
Cc1cc(C(=O)N2CCCC(C(=O)Nc3cccc(-c4cc5ccccc5[nH]4)c3)C2)nn1C (stereo not given),31.6µM*
CCNC(=O)c1ccc(CN(c2ccccc2)S(C)(=O)=O)cc1,i
CN(C)CCNC(=O)c1ccc(-c2ccc(N3CCCCCC3)nc2)cc1,25.1µM*
O=C1COCCN1c1cc(-c2cccc(F)c2)cn2cncc12,35.5µM*

# Compound activity (PubChem BioAssay)
